Drawing on PubChem BioAssay (EPA / NIEHS), this text covers AC50 and outcome for 17 compounds.

As a reminder, the AC50 is the midpoint of the concentration-response curve, whichever way the signal moves.

The structures appear in SMILES notation. Inconclusive results are not listed. Calls of active or inactive are those of the source. How the source made its calls: active means hit-call score of the fitted dose curve at least 0.9, where 1 is the maximum; inconclusive means response in the unintended direction; inactive means score below 0.9.

Experiment [1] can be described thus: ACEA_ER_AUC_viability: ACEA Biosciences xCELLigence Real-Time Cell Analysis on Estrogen Receptor Agonism for Viability (AID 2283782).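 Further: hit means loss of impedance signal meaning reduced cell growth or viability.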 The method, boiled down:
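Viability endpoint: reduced impedance area under the curve relative to DMSO, recorded by real-time electrode sensing over ~80 h of continuous exposure. Duplicate plates of T47D in hormone-depleted medium; eight concentrations, 1:4 dilutions, 100 uM maximum.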

Experiment [2] can be described thus: ACEA_AR_antagonist_AUC_viability: ACEA Biosciences xCELLigence Real-Time Cell Analysis on Androgen Receptor Antagonism for Viability (AID 2283776).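 Further: 22Rv1 human prostate cancer cells growing on impedance electrode plates; area under impedance growth curve at 80 h after dosing as viability; hits lower the growth signal relative to DMSO meaning cytotoxicity.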 The method, boiled down: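 Viability endpoint from label-free cell-index monitoring: 22Rv1 cultures treated with an eight-point 1:4 dilution series starting at 100 uM final, AUC at 80 h fitted against DMSO.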
In a further experiment the target is AR (gene 367) (UniProt P10275). Nature of the experiment: ACEA_AR_agonist_80hr: ACEA Biosciences xCELLigence Real-Time Cell Analysis on Androgen Receptor Agonism for Proliferation (AID 2283783).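 Further: hits increase impedance growth signal above DMSO baseline.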 The method, boiled down: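 Eight concentrations, 1:4 serial dilution from a 100 uM final top, in biological duplicate. Impedance-based real-time growth of 22Rv1 cells after overnight baseline, recorded hourly and read at 80 hours. Controls: testosterone, MG132, assay media.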
Sequence of AR (gene 367) (P10275 whole entry, looked up): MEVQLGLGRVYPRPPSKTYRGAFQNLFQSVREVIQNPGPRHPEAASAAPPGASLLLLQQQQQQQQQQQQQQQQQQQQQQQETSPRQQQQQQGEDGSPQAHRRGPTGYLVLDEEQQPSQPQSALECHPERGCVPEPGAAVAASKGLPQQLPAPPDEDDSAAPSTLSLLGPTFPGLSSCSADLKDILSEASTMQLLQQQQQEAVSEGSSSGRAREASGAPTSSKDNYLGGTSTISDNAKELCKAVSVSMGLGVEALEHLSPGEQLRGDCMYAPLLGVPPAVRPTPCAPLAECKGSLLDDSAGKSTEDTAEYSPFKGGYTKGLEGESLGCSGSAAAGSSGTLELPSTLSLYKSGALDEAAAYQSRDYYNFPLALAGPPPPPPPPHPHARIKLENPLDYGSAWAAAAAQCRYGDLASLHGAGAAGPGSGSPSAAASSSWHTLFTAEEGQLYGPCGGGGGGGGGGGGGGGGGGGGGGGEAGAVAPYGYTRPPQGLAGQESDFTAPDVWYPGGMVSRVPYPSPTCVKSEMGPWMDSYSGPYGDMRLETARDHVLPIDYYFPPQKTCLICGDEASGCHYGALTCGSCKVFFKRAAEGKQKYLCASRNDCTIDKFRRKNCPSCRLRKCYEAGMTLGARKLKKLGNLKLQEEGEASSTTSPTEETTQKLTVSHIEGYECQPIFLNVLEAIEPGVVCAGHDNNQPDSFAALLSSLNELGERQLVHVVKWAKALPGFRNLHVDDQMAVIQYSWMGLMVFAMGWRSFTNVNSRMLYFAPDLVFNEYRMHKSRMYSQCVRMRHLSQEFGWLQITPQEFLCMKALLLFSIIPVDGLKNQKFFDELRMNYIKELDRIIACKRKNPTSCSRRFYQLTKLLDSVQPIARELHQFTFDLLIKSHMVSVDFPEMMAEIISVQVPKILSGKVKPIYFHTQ

For `CC(C)C(=O)C(C)C`, the AC50 in experiment [1] was 19.7 µM (active). With `Cc1ccc(N)c([N+](=O)[O-])c1`, in experiment [1], the compound was called inactive. For the compound `C=C(C)c1cccc(C(C)(C)N=C=O)c1`, the compound was classed as inactive in experiment [1]. Take `Nc1ncn([C@@H]2O[C@H](CO)[C@@H](O)[C@H]2O)c(=O)n1`: in experiment [1], the AC50 was 3.22 µM (active).

For `CC(C)CC(O)Cc1ccccc1` (stereo not drawn), in experiment [1], the call was inactive. With `O=[N+]([O-])c1ccc(CO)cc1`, in experiment [1], the outcome was inactive.

As to `CC(=O)OC1C2(C)CCC(C2)C1(C)C` (stereo not drawn), the result in experiment [1] was inactive.

On to `Cc1ccc([N+](=O)[O-])cc1S(=O)(=O)O`, for which the compound was classed as inactive in experiment [1]. Consider `CCCCCCCCC(=O)OCC`, for which, in experiment [1], the AC50 is 50 µM (active). In the case of `CCCCCCCC(C)=O`, the result in experiment [1] was inactive. Still for that read-out and setting: the entry for `C=C1[C@H]2CC[C@@H]3[C@H]2C(C)(C)CCC[C@]13C` is “inactive”. Turning to `O=S(=O)(O)CC(O)CCl` (stereo not drawn), the compound was called inactive in experiment [1].

For `CCCNC(=O)NS(=O)(=O)c1ccc(Cl)cc1`, the result in experiment [1] was inactive.

For `CC(C)c1ccc2cc(C(C)C)ccc2c1`, the compound was classed as inactive (in experiment [2]; with AR (gene 367)).

For the compound `CCO[Si](CCCN=C=O)(OCC)OCC`, the call in experiment [1] was inactive. For `Cc1cc(C)c(C)cc1C`, the compound was called inactive in experiment [1].

On to `CC(CC=O)CCCC(C)(C)O` (stereo not drawn), for which the compound was called inactive in the experiment with AR (gene 367).
